# Assay results from PubChem BioAssay (NCI).
# The panel holds about 83,000 compounds, 20% with a hit somewhere; the sample as a whole holds those more often.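 The test compound was applied at a single concentration to cells in 96-well plates for 48 hours, and percent growth was recorded.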 Values without a mark were called inactive. The source made the active and inactive calls. How the source made its calls: active means growth percent below 10; inactive means the rest.
# Tests used:
# Test in all cases: NCI-60 one-dose screen, 48 h (100 = growth as untreated, 0 = no growth, -100 = all killed)
# Conditions in all cases: 10 µM unless noted
# SR leukemia = test system: SR leukemia
# RPMI-8226 leukemia = test system: RPMI-8226 leukemia
# OVCAR-8 ovarian = test system: OVCAR-8 ovarian
# OVCAR-5 ovarian = test system: OVCAR-5 ovarian
# OVCAR-4 ovarian = test system: OVCAR-4 ovarian
# SK-OV-3 ovarian = test system: SK-OV-3 ovarian
# IGROV1 ovarian = test system: IGROV1 ovarian
# OVCAR-3 ovarian = test system: OVCAR-3 ovarian
# HS 578T breast = test system: HS 578T breast
# NCI/ADR-RES ovarian = test system: NCI/ADR-RES ovarian
Structure (SMILES),growth (SR leukemia),growth (RPMI-8226 leukemia),growth (OVCAR-8 ovarian),growth (OVCAR-5 ovarian),growth (OVCAR-4 ovarian),growth (SK-OV-3 ovarian),growth (IGROV1 ovarian),growth (OVCAR-3 ovarian),growth (HS 578T breast),growth (NCI/ADR-RES ovarian)
COc1ccc2c(c1)CCCN2c1c2ccccc2nc2ccccc12,12.5%,20.5%,16.6%,28.3%,30.4%,37.5%,32.7%,-21.7% (active),10.4%,0.746% (active)
Cc1c(O)cc(-c2cnc(N/N=C\c3ccc(Cl)cc3)s2)c(O)c1C,58.3%,41.5%,60.7%,102%,61.7%,104%,83.5%,90.3%,77.6%,80.5%
CCC(CO)Nc1nc2ccc(Cl)cc2c2ccccc12 (stereo not drawn),26.9%,66.6%,75.1%,66.9%,71.3%,70.7%,58.1%,–,29.5%,62.4%
COc1cccc(Nc2nccc(Nc3ccc4[nH]ncc4c3)n2)c1,-11.5% (active),-39.6% (active),-80.5% (active),32.9%,-59.6% (active),15.3%,-24.2% (active),-61.5% (active),23.9%,-11.4% (active)
C=CCn1c(C)nc2cc(Nc3nc(Cl)nc4ccccc34)ccc21,94.7%,75.2%,93.8%,99.8%,91.2%,122%,116%,102%,92.7%,90.3%
O=C1/C(=C/c2ccc(Br)cc2)C=C(c2ccccc2)N1CCc1ccccc1,58.6%,101%,17.7%,66%,-17.1% (active),15.4%,41.9%,–,22.8%,27.8%
N[C@@H](CCCCNCC(=O)O)C(=O)O,99.3%,116%,105%,102%,101%,103%,108%,114%,98.2%,101%
CCCCCCCCCCN(CCCCCCCCCC)CC(=O)c1ccc2cc(Br)c3ccccc3c2c1,-28.5% (active),-33.1% (active),86.9%,95.3%,77.4%,104%,-79.5% (active),51.2%,–,64.8%
CCCCCCCC/C=C\CCCCCCCCOc1ccccc1CC(=O)NCC[N+](C)(C)C,23.6%,56.1%,64.4%,25%,78.7%,81.9%,28.9%,–,91.8%,104%
CC1SC(c2ccc(OCc3ccccc3)cc2)N(NC(=O)C(O)(c2ccccc2)c2ccccc2)C1=O (stereo not drawn),35.9%,-7.26% (active),77.8%,80.5%,54.7%,73.3%,–,31%,74.6%,63.5%
O=C(Nc1cccc(Cl)c1)c1cc(N=Nc2ccc([N+](=O)[O-])cc2Cl)ccc1O,20.7%,3.54% (active),15.6%,112%,59.9%,93.1%,–,85%,54%,67.6%
NS(=O)(=O)c1cnccc1Oc1cccc2cccnc12,86%,88.4%,54.1%,82.9%,118%,77.8%,–,113%,88.7%,107%
CCCCn1c(=O)c2c(nc(NCCc3ccc(O)c(O)c3)n2CCC)n(CCCC)c1=O,35.9%,74.8%,75.5%,97.9%,45.5%,96.3%,82.5%,65.2%,66.5%,77.2%
Cn1c2c(c3ccc(Cl)c(Cl)c31)C(C#N)C1(CCNCC1)NC2=O (stereo not drawn),13.6%,14.2%,67.8%,62.1%,53.5%,68.7%,-19.3% (active),–,35.1%,68.5%
COC(=O)[C@]12CC[C@@H](C)[C@H](C)[C@@H]1C1=CC[C@@H]3[C@@]4(C)C(C=O)=C[C@@](C)(COS(C)(=O)=O)[C@@H]4C(=O)C[C@@]3(C)[C@]1(C)CC2,24.9%,23.4%,44.6%,67.1%,37.7%,66.4%,52.1%,31.4%,62.3%,38.6%
CC1=CN2C(=O)C3C4=C(CCCC4)SC3N=C2CN1c1c(C)cccc1C (stereo not drawn),41.8%,54.4%,109%,94%,93.3%,114%,107%,–,103%,99.6%
COc1cccc(-c2nn(-c3ccccc3)cc2-c2ccnc(NCCCNC(=O)c3ccc(F)cc3)c2)c1,-14.2% (active),38.2%,45.9%,85.4%,42.1%,48.2%,47.5%,37.7%,61.4%,14.4%
C=C1C(=O)O[C@H]2[C@H]1CC/C(COC(=O)C(=O)c1cn(C)c3ccc(OC)cc13)=C\CC[C@@]1(C)O[C@@H]21,2.42% (active),-37.5% (active),-9.07% (active),-18.9% (active),20.3%,-11.6% (active),-67.7% (active),-72.1% (active),3.23% (active),7.43% (active)
COC(=O)[C@]12CC[C@@H](C)[C@H](C)[C@@H]1C1=CC[C@@H]3[C@@]4(C)C(C=O)=C[C@@](C)(COC(C)=O)C4=CC[C@@]3(C)[C@]1(C)CC2,-30.5% (active),-9.49% (active),13.2%,12.9%,17%,6.81% (active),12.9%,–,-12.9% (active),12.5%
O=[N+]([O-])c1ccc(C2CC(c3ccccc3)=Nc3ccccc3S2)cc1 (stereo not drawn),30.9%,-6.89% (active),94.9%,113%,93.5%,100%,58.7%,–,93.3%,95.1%
CCN(CC)Cc1cccc(C(=O)OC)c1,95%,91.8%,99.6%,94.1%,101%,89.4%,102%,111%,109%,102%
COC(=O)[C@]12CC[C@@H](C)[C@H](C)[C@@H]1C1=CC[C@@H]3[C@@]4(C)C(C=O)=C[C@@](C)(COC(=O)c5ccco5)C4=CC[C@@]3(C)[C@]1(C)CC2,-8.74% (active),4.82% (active),19.6%,8.46% (active),18.6%,27.8%,26.5%,–,3.14% (active),23.7%

Structure (SMILES),growth (SR leukemia),growth (RPMI-8226 leukemia),growth (OVCAR-8 ovarian),growth (OVCAR-5 ovarian),growth (OVCAR-4 ovarian),growth (SK-OV-3 ovarian),growth (IGROV1 ovarian),growth (OVCAR-3 ovarian),growth (HS 578T breast),growth (NCI/ADR-RES ovarian)
C=CCn1c(C)nc2cc(Nc3nc(N4CCCC4)nc4ccccc34)ccc21,5.75% (active),55%,84.1%,123%,91.3%,123%,95.4%,105%,86.8%,83.3%
Cc1nc2c(c(N3CCCc4ccccc43)n1)CCC2,2.73% (active),11.2%,11%,48.3%,42.4%,5.28% (active),24.5%,–,23%,9.25% (active)
COC(=O)[C@]12CC[C@@H](C)[C@H](C)[C@@H]1C1=CC[C@@H]3[C@@]4(C)C(C=O)=C[C@@](C)(COC(=O)/C=C/c5ccccc5)[C@@H]4[C@H](O)C[C@@]3(C)[C@]1(C)CC2,-6.65% (active),1.62% (active),9.9% (active),7.64% (active),21.4%,18.6%,23.9%,-75.9% (active),-8.26% (active),17.9%
O=c1ssc(Cl)c1-c1ccccc1,124%,111%,89.4%,88.7%,98.4%,118%,83.7%,126%,104%,95.9%
O=C(c1ccc(Nc2nccc(NCCCCNc3ccnc4cc(Cl)ccc34)n2)cc1)N1CCCCC1,-27.3% (active),8.24% (active),23%,91.9%,49%,97.7%,46.5%,36.6%,65%,89%
COc1ccc2[nH]c(O)c(/C=c3/cc4c(c(-c5cc(OC)c(OC)c(OC)c5)n3)=Nc3ccccc3-4)c2c1,10.4%,1.39% (active),42%,116%,64.8%,113%,85.8%,74.5%,73.9%,39.4%
COc1ccc2cc(-c3cc(OC)c(OC)c(OC)c3)c(=O)oc2c1,26.8%,83.6%,82.8%,94.2%,79.9%,72%,82.3%,81.8%,75.5%,49%
CCCCOc1nc2ccccc2cc1C1CNC(=O)c2ccccc2N1 (stereo not drawn),19.8%,25.6%,22.4%,55.3%,47.7%,14.8%,38%,-9.73% (active),34.1%,3.84% (active)
Cc1cc(NCc2cc(Nc3ccnc4cc(Cl)ccc34)ccc2F)nc(N2CCSCC2)n1,-11.7% (active),-9.52% (active),19.2%,78.7%,14.4%,10.3%,40.6%,-32.6% (active),-1.47% (active),15.7%
Cc1cc(Cl)ccc1Nc1nc(C(F)(F)F)ccc1C(=O)N/N=C/c1ccc(N(C)C)cc1,17.4%,-26.1% (active),18.7%,43.2%,16%,42.3%,21%,22.5%,39.4%,16.1%
CCCCn1c(=O)c2c(nc3n2CCCN3CCc2ccc(OCC(=O)NCCN(CC)CC)cc2)n(CCCC)c1=O,-22% (active),61.5%,60.8%,94%,52.3%,51.8%,59.3%,71.2%,20.8%,60.7%
COc1ccc(-c2csc(C3=C(O)CN(CCCN4CCCC4=O)C3=N)n2)cc1OC,77.1%,85.5%,94.6%,94.2%,116%,109%,63.9%,99.4%,92.9%,100%
O=C(Nc1ccccc1)Nc1cccc(Oc2nnc(Cl)c3ccccc23)c1,18%,35.1%,15.5%,86.3%,0.217% (active),-0.5% (active),37.2%,–,1.19% (active),16.9%
O=C1CC(N2C(=O)/C(=C/C(Cl)=C\c3ccc([N+](=O)[O-])cc3)SC2=S)C(=O)N1c1ccc(O)cc1 (stereo not drawn),-13.4% (active),-15.1% (active),11.6%,-56.5% (active),14.1%,33.5%,-45.8% (active),-16.4% (active),15.5%,3.58% (active)
CC(=O)N1N=C(c2ccc(Nc3nc(Nc4ccc(F)cc4)nc(Nc4ccc(F)cc4)n3)cc2)CC1c1cccc([N+](=O)[O-])c1 (stereo not drawn),22.4%,19.8%,91.6%,75.5%,47.8%,110%,76.9%,235%,96.5%,67.2%
O=C(COc1ccc(/C=C2\Oc3ccccc3C2=O)cc1)Nc1nc2c(s1)CCCC2,-90.7% (active),-86.3% (active),6.97% (active),61.7%,75.6%,27.3%,–,29.3%,69.2%,78.8%
CC1CC2Oc3ccc(Cl)cc3C(=O)N2O1 (stereo not drawn),98.2%,91.1%,107%,98.7%,117%,–,–,114%,102%,107%
Cc1ccc(C(=O)C2=C(O)C(=O)N(Cc3cccnc3)C2c2ccccc2F)o1 (stereo not drawn),97.3%,105%,92.6%,101%,106%,94.5%,–,97.4%,102%,98.9%
COc1ccc(-c2csc(C3=C(O)CN(C(C)C)C3=N)n2)cc1OC,57%,56.3%,91%,96.6%,117%,124%,–,117%,110%,98.5%
NS(=O)(=O)c1cnccc1Sc1ccncc1S(N)(=O)=O,92.2%,86.2%,96%,101%,118%,–,–,103%,94.5%,98.9%
O=C(NCCCNc1cc(-c2cn(-c3ccccc3)nc2-c2cccc(O)c2)ccn1)c1ccccc1,-25.8% (active),-7.45% (active),27.5%,63.3%,38.1%,–,50.8%,45.8%,-6.38% (active),25.8%
